Only a selection was taken, and hits are over-represented in it overall.
HT1080 IDH1KD tx: qHTS for induction of synthetic lethality in tumor cells producing 2HG: qHTS for the HT-1080-IDH1KD cell line. hit rate 2% among 360,000. Potency, µM (doses to about 46.1 µM), for the others: top-dose activity, negative = toxicity, actives largely listed as cytotoxic. HT-1080 IDH1 knockdown viability, ATP luminescence, 48 h;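 further: potency means the concentration at half of the fitted maximal effect; 0% = DMSO wells and -100% = cell-free medium wells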
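CellTiter-Glo luminescence after 48 h compound exposure at 37 degrees C of IDH1-knockdown HT-1080 cells in 5% FBS RPMI. %Activity scaled between DMSO wells and cell-free media wells, with curves fitted and assigned curve classes.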
TDP1 cell CPT: qHTS for Inhibitors of human tyrosyl-DNA phosphodiesterase 1 (TDP1): qHTS in cells in presence of CPT | chicken DT40 Tdp1-/-;hTDP1 cells + 20 nM CPT, ATP luminescence, 48 h | hit rate 12% among 420,000 | Potency, µM (titrated, usually from 46.2 µM), without a hit: at the highest dose activity change, negative = growth inhibition, usual class: inhibitors; further: potency means the concentration at half of the fitted maximal effect; nearly all actives have a fitted effect of over 55% in size
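Chicken DT40 Tdp1-/- cells complemented with human TDP1, 400 cells/well, exposed to compounds plus 20 nM camptothecin for at least 48 h at 37 C; viability read as ATP content by CellTiter-Glo luminescence.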
HT1080NT lethal: qHTS for induction of synthetic lethality in tumor cells producing 2HG: qHTS for the HT-1080-NT fibrosarcoma cell line. Potency, µM (doses to about 46.1 µM), for the others: at the highest dose activity, negative = less viability, most hits filed as cytotoxic. HT-1080-NT fibrosarcoma viability, CellTiter-Glo ATP luminescence, 48 h. hit rate 1.6% among 360,000;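 further: NT is the 2HG producing partner of a matched IDH1 knockdown line; potency means the concentration at half of the fitted maximal effect; 0% = DMSO-treated cells and -100% = media-only wells without cells; nearly all actives have a fitted effect of over 55% in size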
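Luminescent CellTiter-Glo readout after 48 hours of compound exposure at 37 degrees C defined viability of HT-1080-NT cells. Activity was normalized to DMSO wells and cell-free media wells; concentration-response curves were fitted and assigned curve classes.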
DT40 TDP1 no CPT: qHTS for Inhibitors of human tyrosyl-DNA phosphodiesterase 1 (TDP1): qHTS in cells in absence of CPT | AID 686978, 2013 | Potency, µM (doses to about 46.2 µM), for inactives: top-dose activity change, negative = growth inhibition, most hits filed as inhibitors | DT40 Tdp1-/- hTDP1 cells, no CPT, ATP luminescence, 48 h | hit rate 15% among 420,000; further: potency means the concentration at half of the fitted maximal effect; nearly all actives have a fitted effect of over 55% in size
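Growth kinetics read by CellTiter-Glo luminescence after ≥48 hr at 37 °C. Cells: DT40 Tdp1-/- stably carrying human TDP1, 400 per well, compound exposure in the absence of CPT (DMSO vehicle).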
12-LOX inh: Primary qHTS assay for inhibitors of human arachidonate 12S-lipoxygenase (ALOX12): Round 2; Potency, µM (titrated, usually from 108 µM), for the others: at the highest dose activity change, negative = inhibition, usual class: inhibitors; purified 12hLO, xylenol orange hydroperoxide absorbance; hit rate 1.1% among 580,000; further: potency means the concentration at half of the fitted maximal effect
Target sequence (P18054 whole entry, looked up): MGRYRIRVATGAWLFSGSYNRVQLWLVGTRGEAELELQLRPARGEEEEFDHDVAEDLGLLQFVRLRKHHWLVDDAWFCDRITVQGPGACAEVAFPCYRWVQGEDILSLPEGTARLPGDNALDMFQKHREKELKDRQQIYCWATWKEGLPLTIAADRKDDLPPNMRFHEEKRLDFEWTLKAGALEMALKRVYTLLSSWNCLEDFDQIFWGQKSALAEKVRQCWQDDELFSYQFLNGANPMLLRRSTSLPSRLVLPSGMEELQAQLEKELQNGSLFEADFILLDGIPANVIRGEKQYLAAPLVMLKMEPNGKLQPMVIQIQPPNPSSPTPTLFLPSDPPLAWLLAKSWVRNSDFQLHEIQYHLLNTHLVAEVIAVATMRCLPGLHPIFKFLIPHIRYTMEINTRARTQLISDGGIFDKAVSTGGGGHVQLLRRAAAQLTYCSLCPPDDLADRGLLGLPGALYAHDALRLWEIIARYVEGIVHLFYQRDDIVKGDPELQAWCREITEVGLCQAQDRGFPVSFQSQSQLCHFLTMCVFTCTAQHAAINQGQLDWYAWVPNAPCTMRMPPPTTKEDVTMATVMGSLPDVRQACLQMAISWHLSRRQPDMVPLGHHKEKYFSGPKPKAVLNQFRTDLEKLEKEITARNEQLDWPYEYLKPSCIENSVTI
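Purified human 12hLO at 150 nM in 25 mM Hepes, 0.01% Triton X-100, pH 7.0, preincubated 15 min at room temperature with compound. Reaction started with 40 uM arachidonic acid, 30 min at room temperature. Hydroperoxide measured by Fe-xylenol orange, 573/405 nm absorbance ratio.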
IL-1B inflam inh: qHTS for Inhibitors of Inflammasome Signaling: IL-1-beta AlphaLISA Primary Screen. THP-1 LPS/ATP IL-1B secretion, AlphaLISA, 16 h; hits give low values. activity change, % at 57.5 µM. hit rate 4.7% among 360,000; in the data active means activity change below about -50%; inconclusive means mostly about -30% to -49%
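THP-1 cells pretreated 1 hr with compounds (up to 57.5 uM final), then stimulated with LPS (250 ng/mL final) plus ATP (1.25 mM final); secreted IL-1B measured by AlphaLISA after 16 hr, decreased signal indicating inhibition.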
* marks the source's active call; other numbers are inactive results; ? = inconclusive; . = no result given; [ ] = remark or other dose. Unless noted, the call rests on the fitted dose curve; in most records, active means well fitted curve in the direction sought with a large enough effect; inconclusive means small, poorly fitted or top-dose-only effect, or another doubt; inactive means no such curve, though single readings can be large; an effect the other way counts as inactive or inconclusive. Unless noted, on the % scale 0 is the no-effect control and ±100 the full control effect.

SMILES	HT1080 IDH1KD tx	TDP1 cell CPT	HT1080NT lethal	DT40 TDP1 no CPT	12-LOX inh	IL-1B inflam inh
O=C(CN1CCN(S(=O)(=O)N2CCCCC2)CC1)Nc1cc(Cl)cc(Cl)c1	-14.9%	-25.3%	-6.1%	?	5.6%	-65.4*
O=C(COc1ccc2c(=O)c(-c3ccc(Cl)cc3)coc2c1)N[C@H](CO)c1ccccc1	.	.	.	.	-26.5%	.
CC1=C[C@@H](CNS(=O)(=O)Cc2ccccc2)[C@H](C(C)C)C[C@H]1CC(=O)N1CCOCC1	.	.	.	.	28.1%	.
COc1cc2ncnc(Nc3cccc(Cl)c3)c2cc1OC	.	17.8µM*	.	12.6µM*	0.5%[57.4 µM]	.
O=C(CCc1cc(Cl)no1)N1CCc2c(nc3cc(-c4ccccc4)[nH]n3c2=O)C1	.	.	.	.	35.4%	.
CC(=O)c1cccc(NC(=O)c2cc(-c3ccncc3)nc3ccccc23)c1	-22.7%	?	-4.9%[9.24 µM]	18.4µM*	-11.2%	-7.1
CNC(=O)NC(=O)CN1CCN(c2oc(C3CC3)nc2C#N)CC1	.	.	.	.	3.3%	.
O=C(COC(=O)c1ccc(NS(=O)(=O)c2cccs2)cc1O)NCc1ccccc1	3.66µM*	4.61µM*	2.59µM*	3.26µM*	-8.5%	40.1
CCOc1ccc(CN2CCN(C(=O)c3cccc(F)c3)CC2)cc1	8.4%[9.24 µM]	-24.6%	?	-21.9%	?	-59.6*
Clc1ccc(CSc2ccc(-c3cccs3)nn2)cc1	.	-0.5%	.	-1.4%	-14.7%	.
COc1ccc(N2CCN(C(CNC(=O)C(=O)NCCCn3ccnc3)c3cccnc3)CC2)cc1 (stereo not drawn)	9.8%	-7.1%	1.4%	-20.7%	-3.1%	-1.1
COc1ccc(CCNS(=O)(=O)c2ccc(N3CCCCS3(=O)=O)cc2)cc1OC	.	?	.	20.6µM*	-11.9%	.
CCOc1cc(NC(=S)NCC2CCCO2)c(OCC)cc1NC(=O)CC (stereo not drawn)	-0.1%	8.6%	?	13.5%	-21.3%	11.6
COc1cccc2nc3cc(C)c(C)cc3nc12	8.2µM*	13µM*	18.4µM*	18.4µM*	?	-3.9
Cc1nn(-c2nc3ccccc3[nH]2)c(N)c1-c1ccc(Cl)cc1	-24.6%	?	-11.1%	16.4µM*	0.0%	-27.4
CCOC(=O)c1c(NC(=O)COC(=O)CCOc2ccccc2C)sc(C(=O)NC)c1C	-3.1%	23.1µM*	-2.7%	?	-1.1%	-2.5
COc1ccc([C@H]2C[C@@H](O)[C@@H](O)[C@@H]2NC(=O)C2CCCC2)cc1	.	.	.	.	34.5%[176 µM]	.
O=C(C1CCN(c2nnc(N3CCCC3=O)s2)CC1)N1CCN(c2cccc(C(F)(F)F)c2)CC1	-10.7%	8.2µM*	-11.2%	1.84µM*	1.4%	36.0
Cc1ccccc1CN1CCN(C(=O)c2cc(-c3ccncc3)nc3ccccc23)CC1	2.0%	20.6µM*	-17.5%	11.6µM*	-9.6%	0.0
CCOC(=O)C1=CCN(S(=O)(=O)c2ccc(Cl)cc2)C1c1ccc(Br)cc1 (stereo not drawn)	.	.	.	.	-3.6%	.
Cc1nnn(C23C[C@@H]4C[C@@H](CC(C(=O)N5CCN(c6ccccc6)CC5)(C4)C2)C3)n1	18.7%	18.4µM*	3.4%	13µM*	0.0%	-5.9
CS(=O)(=O)N(CC(=O)N/N=C/c1cc2c(cc1Br)OCO2)c1ccccc1Br	-12.1%	?	-2.2%	14.6µM*	-19.3%	?
CC1=CC2=NC(=O)/C(=C/c3cccn3Cc3ccccc3)C(=N)N2O1	?	18.6%	?	?	13.0%	26.0
CCCNC(=O)C1CCN(c2ccc(S(=O)(=O)N3CCOCC3)cc2Cl)CC1	3.3%	14.6µM*	4.6%	-29.9%	4.2%[57.4 µM]	0.4
COc1ccc(/C=C2\SC(=O)N(CC(=O)NC3C=CS(=O)(=O)C3)C2=O)cc1 (stereo not drawn)	-0.8%	?	-1.2%	?	1.2%	-2.6
SMILES	HT1080 IDH1KD tx	TDP1 cell CPT	HT1080NT lethal	DT40 TDP1 no CPT	12-LOX inh	IL-1B inflam inh
O=C(NCCO)c1ccc(-c2ccc3nncn3c2)cc1	8.1%	-1.4%	?	-2.4%	3.6%	16.0
COc1ccc(OCC(=O)NCc2ccc(Cl)cc2)cc1	-1.3%	-4.6%	-0.3%	0.4%	-1.9%	3.2
COC(=O)[C@]12CCCCC=C1N(CCC1=CCCCC1)C(=O)[C@H](CC(=O)NCc1ccccc1)C2	-14.1%	?	-14.2%	?	0.0%	-12.5
CCOC(=O)C1CCN(C(=O)C2CCN(S(=O)(=O)c3ccc4c(c3)CC(C)N4C(C)=O)CC2)CC1 (stereo not drawn)	-0.6%	?	-0.7%	-25.8%	8.7%	17.3
CC(=O)Nc1ccc(NC(=O)CN2C(=O)CCc3cc(S(=O)(=O)N4CCCCC4)ccc32)cc1	.	-3.9%	.	-18.2%	-15.3%	.
Cn1nc(-c2ccccc2)c(C(=O)Nc2ccc(Cl)cc2)c1Cl	1.6%	-26.9%	3.3%	-3.5%	340.6%	0.0
O=C(C1CCCCC1)N1C[C@@H](n2cc(-c3ccc(F)cc3)nn2)[C@H](O)C[C@@H]1c1ccc(Cl)cc1	?	18.4µM*	?	23.1µM*	8.8%	?
O=C(NC1CC1)c1ccc2c(c1)C1C3CCC(C3)C1C(c1ccccc1)N2 (stereo not drawn)	3.7%	?	3.6%	25.9µM*	-14.1%	?
COc1cc(C(=O)N/N=C(\C)Cc2ccccc2)cc(OC)c1OC	1.03µM*	10.6%	1.16µM*	-5.4%	11.7%	134.0
COc1ccc(Oc2nc3c(c(=O)n(C)c(=O)n3C)n2Cc2ccc(Cl)cc2Cl)cc1	.	?	.	20.6µM*	-21.2%	.
Cc1ccc(S(=O)(=O)c2c(C)c(C)n(Cc3ccco3)c2N)cc1	.	.	.	.	44.7µM*	.
O=C(CSC1=Nc2ccccc2C2=NC(Cc3ccccc3)C(=O)N12)Nc1cccc(Cl)c1 (stereo not drawn)	.	16.4µM*	.	25.9µM*	?	.
CCOc1ccc(CNC(=O)c2cc3c(=O)oc4ccc(C)cc4c3s2)cc1	.	?	.	?	0.0%	.
O=C(CSc1ncc(-c2ccccc2)n1CC1CCCO1)N1CCCCC1 (stereo not drawn)	-17.8%	-8.9%	-13.8%	-16.3%	0.0%	-13.6
O=S(=O)(c1cccc(S(=O)(=O)N2CCCC2)c1)c1cccc(S(=O)(=O)N2CCCC2)c1	-1.3%	13µM*	9.2%	?	-26.1%	-20.7
